The values that follow come from PubChem BioAssay (Tox21).

Values joined by “and” are separate entries in the source; they are usually repeats but may differ in a detail not shown here. Equal values may be shown once. Records with an inconclusive call do not appear. Active and inactive are the calls of the source. Calls follow the shape of the dose curve; as a rule, active = well fitted inhibition curve with a large enough effect in the repeat runs; inconclusive = weak or mixed curves; inactive = no such curve, though single readings can be large or run the other way.
Potency is read from the fitted curve at half-maximal effect.

Chain of Cytochrome P450 2C9 (Homo sapiens) (P11712 whole entry, looked up): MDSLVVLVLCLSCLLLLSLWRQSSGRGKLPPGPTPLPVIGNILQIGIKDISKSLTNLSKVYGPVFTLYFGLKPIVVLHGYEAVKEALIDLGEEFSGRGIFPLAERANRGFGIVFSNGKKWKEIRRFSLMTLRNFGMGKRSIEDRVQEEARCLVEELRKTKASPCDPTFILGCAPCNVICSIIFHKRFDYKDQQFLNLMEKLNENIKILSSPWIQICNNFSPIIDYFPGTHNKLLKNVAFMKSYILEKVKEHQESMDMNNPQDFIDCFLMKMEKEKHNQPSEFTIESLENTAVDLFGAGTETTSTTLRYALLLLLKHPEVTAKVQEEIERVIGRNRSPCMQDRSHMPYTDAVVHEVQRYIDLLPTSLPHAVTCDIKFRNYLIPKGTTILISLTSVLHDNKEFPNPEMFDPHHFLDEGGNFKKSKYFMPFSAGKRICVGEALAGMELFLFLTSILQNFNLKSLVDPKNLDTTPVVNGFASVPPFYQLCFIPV

This assay concerns the target Cytochrome P450 2C9 (Homo sapiens) (UniProt P11712). Nature of the assay: Cytochrome P450 Family 2 Subfamily C Member 9 (CYP2C9) small molecule antagonists: luciferase reporter qHTS assay (AID 1671198). Also: nearly all actives have a fitted effect of over 50% in size. As to conditions: P450-Glo CYP2C9 enzyme assay, luciferin luminescence; series mostly up to 115 µM. The method, boiled down:
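P450-Glo proluciferin substrate with CYP2C9 enzyme; 10 min RT preincubation, then NADPH regeneration 1 h at 37C; luciferin detection reagent 20 min RT, luminescence in relative luminescence units.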
In general terms: A reporter such as luciferase makes a cellular process visible.
Take `CCC1(c2cnc[nH]2)Cc2ccccc2C1`: the Potency is 1.55 µM (active).
The value for `CCCCCCCCC(C)=O` was “inactive”.
The value for `CCCCCCC(C)OC(=O)COc1nc(F)c(Cl)c(N)c1Cl` (stereo unspecified) was 17.8 µM (active).
Under `O=C1C=CC(=O)N1c1ccccc1` stands 28.3 µM (active); under `CC(=O)OC1CCCCC1`, “inactive”; under `O=Nc1ccc(NO)cc1`, “inactive”.
For `Nc1cc(Cl)c([N+](=O)[O-])cc1O`, the Potency was 31.5 µM (active).
Regarding `CC1=C(/C=C/C(C)=C/C=C/C(C)=C/C(=O)Nc2ccc(O)cc2)C(C)(C)CCC1`, the Potency is 9.17 µM (active) and 8.71 µM (active).
The value for `CCCOc1sc(C(=O)N2CCC(c3cc(CN)ccc3F)CC2)c(C)c1Br` was 1.63 µM (active); that for `N#CSCSc1nc2ccccc2s1` was 31.7 µM (active); that for `CO[Si](CCC1CCC2OC2C1)(OC)OC` (stereo unspecified) was “inactive”.
The value for `CC(=O)Oc1ccc(C2(c3ccc(OC(C)=O)cc3)C(=O)Nc3ccccc32)cc1` was 5.49 µM (active); that for `CCCCCCCOC(=O)c1ccccc1C(=O)OCCCCCCC` was 17.8 µM (active); that for `COc1ccc2sc(C(=O)Nc3nnn[nH]3)c(OC(C)C)c2c1` was 22.4 µM (active).
Under `O=C(O)Cc1ccc(OCCNC[C@H](O)c2ccccc2)cc1` stands “inactive”; under `C=C(c1ccc(C(=O)O)cc1)c1cc2c(cc1C)C(C)(C)CCC2(C)C`, 27.5 µM (active).
Take `COc1cccc(CCc2ccccc2OCC(CN(C)C)OC(=O)CCC(=O)O)c1` (stereo unspecified): the Potency result is “inactive”.
The value for `CN(C)CCN1CCOCC1` was “inactive”.
Under `CCOC(/C=C(\C)CCC=C(C)C)OCC` stands “inactive”; under `CCC1CCCCC1`, “inactive”; under `C=CC(C)(CCC=C(C)C)OC(=O)/C=C/c1ccccc1` (stereo unspecified), 6.33 µM (active).
